Results on 40 compounds are retold here after PubChem BioAssay (NCI).

Compounds without any hit were thinned out: in the full panel of roughly 79,000, 15% have a hit. Values without a mark were called inactive. Active and inactive are the calls of the source. Cut-off read from the data, not from the text of the source: active = growth inhibition above about 70%; inactive = the rest. Where a SMILES comes first, the peptide text is derived from it. The star is where a group is joined. Boc = CC(C)(C)OC(=O)*

This experiment can be described thus: NCI Yeast Anticancer Drug Screen. Data for the sgs1 mgt1 strain (AID 161).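 Note: 0% = growth of cultures given vehicle only.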 Conditions: S. cerevisiae sgs1 mgt1 strain, at 50.0 µM, active compounds read high. In outline: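 Mutant yeast exposed to compound; growth scored against vehicle-only wells.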
In the case of `C=CCCC1CN2CCc3cc(OC)c(OC)cc3C2CC1=O` (stereo not given), the growth inhibition was 10.6%.

On to `COC(=O)CCSC(=S)NCc1ccccc1`, for which the growth inhibition was -20%.

For the compound `CN(C)CC1CCC/C(=C\c2ccc(N(C)C)cc2)C1=O` (stereo not given), the growth inhibition was -9.85%.

For the compound `O=Cc1ccccc1[N+](=O)[O-]`, the growth inhibition was 15%.

On to `Cc1cccc(C)c1Nc1cc(=O)[nH]c(=O)[nH]1`, for which the growth inhibition was 3.4%.

As to `S=C(Nc1ccc(I)cc1)SCc1ccc2c(c1)OCO2`, the growth inhibition was 25.5%.

For `CC(=O)CC(=O)NCCCc1ccccc1`, the growth inhibition was -21.6%.

With `Cc1c2cnccc2c(C)c2c1c1ccccc1n2CCCCCC#N`, the growth inhibition was 99.2% (active).

On to `c1ccc(N2CCCC2(c2ccccc2)c2ccccc2)cc1`, for which the growth inhibition is 47.1%.

In the case of `COC(=O)CCCCC#CCCCCC(=O)OC`, the growth inhibition is -4.65%.

In the case of `CCCc1cc(OC(=O)c2c(O)cc(OC)cc2CCC)cc(O)c1C(=O)O`, the growth inhibition was 15.9%.

Turning to `Nc1ncnc2nc(-c3ccc(C(=O)c4cccc([N+](=O)[O-])c4)cc3)[nH]c12`, the growth inhibition was -7.5%.

Take `CN(C)c1ccc(/C=c2\[nH]c(=O)/c(=C\c3ccc(N(C)C)cc3)[nH]c2=O)cc1`: the growth inhibition was 12.2%.

As to `O=C(NCCCl)NCc1cccc2c1CCCC2`, the growth inhibition was -3.85%.

In the case of `Nc1ccc2c(c1)Cc1cccc(N)c1-2`, the growth inhibition was 0.7%.

In the case of `N#CNC(=NCC1CCCO1)Nc1cccnc1` (stereo not given), the growth inhibition is -26.4%.

Regarding `CC(=O)OCC1OC(OC(C)=O)C(NC(=O)CN(Cc2ccccc2)S(C)(=O)=O)C(OC(C)=O)C1OC(C)=O` (stereo not given), the growth inhibition is -16.1%.

For `O=C1CCCCCCCS(=O)(=O)C1`, the growth inhibition was -4.75%.

On to `CCc1c(COC(=O)NC)c(COC(=O)NC)cc2c1[nH]c1ccccc12`, for which the growth inhibition was -2.95%.

For the compound `O=c1[nH]c2nc[nH]c(=O)c2[nH]1`, the growth inhibition is 5.1%.

`CCCCCCCCCCCCCC(=O)OCCN(C)C`: the growth inhibition is 7.7%.

With `[N-]=[N+]=Nc1ccccc1C(=O)NCCCNC(=O)c1ccccc1N=[N+]=[N-]`, the growth inhibition is 25%.

As for `CCCC(=O)c1ccccc1`, the growth inhibition was 19.9%.

`CCOc1ccc(C(=O)C=O)cc1`: the growth inhibition was 11.4%.

On to `CC(C)COS(=O)(=O)O`, for which the growth inhibition is 20%.

Take `C=C1CCC2[C@](C)(CCC[C@]2(C)C(=O)O)[C@@H]1CCc1ccoc1` (stereo not given in full): the growth inhibition is 73% (active).

`Cc1ccc(C)[nH]1`: the growth inhibition was -8.45%.

As to `C=C1C(C(=O)O)C1C(=O)O` (stereo not given), the growth inhibition was 20.4%.

Turning to `CCOCCOCCOC(=O)c1ccccc1O`, the growth inhibition is -4.4%.

For the compound `COc1ccccc1NC(=O)CC(=O)n1nc(C)c(N=Nc2ccccc2C(=O)O)c1C`, the growth inhibition was -17.6%.

`Cc1ccc(C(=O)N/N=C/c2ccc(N(C)C)cc2Cl)cc1`: the growth inhibition was 16.4%.

On to `CCOC(=O)c1c(NC2=NCCC2)n[nH]c1N`, for which the growth inhibition is 15%.

As for `O=[N+]([O-])c1ccccc1C1N2CCCCC2[C@@H]2c3[nH]c4ccccc4c3CCN12` (stereo not given in full), the growth inhibition is 3.3%.

`Cn1cc(/C=C\C(=O)O)c2ccccc21`: the growth inhibition was 6.7%.

With `CCCCCCCCCCCCCCCCN1c2ccccc2C(C)(C)C12C=Cc1cccc([N+](=O)[O-])c1O2` (stereo not given), the growth inhibition is 13.7%.

As to `CC1(C)CNC[C@@](C)(O)C(=O)NC(C)(C)CNC[C@@](C)(O)C(=O)N1`, the growth inhibition was -32.6%.

For `Cc1ccc(N2CCN(CCC(=O)O)CC2)cc1`, the growth inhibition is 0.75%.

For the compound `Nc1cccc2c(O)cc(S(=O)(=O)O)cc12`, the growth inhibition is 7.6%.

For `CCOC(=O)C1C(=O)CC(C)(O)C(C(=O)OCC)C1c1ccc(N(C)C)cc1` (stereo not given), the growth inhibition is -3.6%.

For `COC(=O)C(Cc1c[nH]c2ccccc12)NC(=O)C(Cc1c[nH]c2ccccc12)NC(=O)C(Cc1c[nH]c2ccccc12)NC(=O)OC(C)(C)C` (stereo not drawn) (Boc-Trp-Trp-Trp-OMe; configuration not given here), the growth inhibition is -2.45%.
